According to PubChem BioAssay (NCI):
Compounds without any hit were thinned out: in the full panel of roughly 79,000, 15% have a hit. Values without a mark were called inactive. The source made the active and inactive calls. Cut-off read from the data, not from the text of the source: active = growth inhibition above about 70%; inactive = the rest.

assay: NCI Yeast Anticancer Drug Screen. Data for the sgs1 mgt1 strain (AID 161);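 note: 0% = growth of cultures given vehicle only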; settings: S. cerevisiae sgs1 mgt1 strain, at 5.0 µM (retest, dose inferred, filed as 0.5), hits give high values
Summary of the method: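 Read-out: growth inhibition vs vehicle controls. Cells: mutant yeast strain deficient in DNA damage repair.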

Structure (SMILES) | growth inhibition
CC(C)(C)CC(C)(C)c1ccc(O)cc1 | -6%
CC[n+]1c(/C=C/c2ccc(N(CCCl)CCCl)cc2)ccc2cc(I)ccc21 | 99% (active)
CCCCCCC1CCC2CCCC(C)N12 (stereo not drawn) | 10%
C[N+](C)(C)CC1CCC(C[N+](C)(C)C)C1=O (stereo not drawn) | 0%
CCC[CH2][Sn]1([CH2]CCC)[O]C(=O)c2cc(C)ccc2[O]1 | 86% (active)
COc1ccc(CC2C(=O)NC(C)C(=O)N(C)C3C(=O)N(C)C(Cc4ccc(O)c(c4)Oc4ccc(cc4)C3O)C(=O)NC(C)C(=O)NC(C)C(=O)N2C)cc1 (stereo not drawn) | 12%
CC(=O)Nc1cccc([As+](C)(c2cccc(NC(C)=O)c2)c2cccc(NC(C)=O)c2)c1 | -14%
COC1OC(COC(C)=O)C(OC(C)=O)C(OC(C)=O)[C]1(OC(C)=O)[Hg][O]C(C)=O (stereo not drawn) | 99% (active)
CCOC(=O)C(NC(=O)C(Cc1ccc(N(CCCl)CCCl)cc1)NC(C)=O)C(C)C (stereo not drawn) | -5%
CN1c2cccc[c]2[Sn]([CH3])([CH3])[c]2ccccc21 | 97% (active)
Cc1ccc(C(=O)OC(C(=O)O)C(OC(=O)c2ccc(C)cc2)C(=O)O)cc1 (stereo not drawn) (tested in a mixture with another compound) | 28%
CC(C)(c1ccccc1)c1ccc(O)cc1 | -7%
CC1(C)N=C(N)N=C(N)N1CCCOc1ccc(NC(=O)c2ccc(S(=O)(=O)F)cc2)cc1 | -2%
CC1=CC2OC3CC4OC(=O)/C=C/C=C/C(=O)OCCC(C)C(O)C(=O)OCC2(CC1O)C4(C)C31CO1 (stereo not drawn) | 98% (active)
C=CCOc1cc2c(ccc1=O)-c1c(cc(OC)c(OC)c1OC)CCC2NC(C)=O (stereo not drawn) | -18%
c1ccc2c(c1)[As]=c1ccccc1=[As]2 (stereo not drawn) | 58%
CCC(C)(c1ccc(O)cc1)c1ccc(O)cc1 | 3%
COc1cc(C2c3cc4c(cc3[C@@H](Nc3ccc(F)cc3)C3COC(=O)[C@H]23)OCO4)cc(OC)c1O (stereo partly drawn) | 94% (active)
CC(C)(C)OC(=O)NC(CSC(c1ccccc1)(c1ccccc1)c1cccs1)C(=O)O (stereo not drawn) | 7%
CCOP(=S)(OCC)OC(c1ccc(Cl)cc1)c1ccc(Cl)cc1 | 7%

Structure (SMILES) | growth inhibition
COc1ccc(OC)c(C=O)c1 | -2%
CC(=O)Oc1cccc2c1CC(C[Se]c1ccccc1)C(=O)O2 (stereo not drawn) | 11%
CCOC(=S)S | 4%
CC(NCCN(C)C)C1CC2CCCCN2C1 (stereo not drawn) | -13%
Nc1ncc(CCCCc2ccc(NC(=O)Nc3ccc(S(=O)(=O)F)cc3)cc2)c(N)n1 | -17%
CC#N.FC(F)(F)C#CC(F)(F)F.FC(F)(F)C#CC(F)(F)F.FC(F)(F)C#CC(F)(F)F.[W] | 90% (active)
[Cl][Hg][CH2]CC1CC=CCC1 (stereo not drawn) | 100% (active)
CC(=O)O[C@H]1CC[C@H]2[C@@H]3CCC4=CC(=O)CC[C@@H]4[C@H]3CC[C@]12C | -4%
c1ccc(P(CCP(c2ccccc2)c2ccccc2)CCP(c2ccccc2)c2ccccc2)cc1 | 92% (active)
Cc1cc(NCc2ccccc2)c2ccccc2[n+]1CCCCCCCCCC[n+]1c(C)cc(NCc2ccccc2)c2ccccc21 | 99% (active)
CCCCC(CC)CNP(=S)(NCC(CC)CCCC)NCC(CC)CCCC (stereo not drawn) | -4%
Nc1c(Br)cc(Br)c2c1C(=O)c1ccccc1C2=O | 3%
O=[N+]([O-])/C=C/c1cc2c(cc1Br)OCO2 | 73% (active)
CC(Br)CN(CC(C)Br)c1ccc2c(c1)Cc1ccccc1-2 (stereo not drawn) | 8%
c1ccc2c[n+](CCCCCCCCCC[n+]3ccc4ccccc4c3)ccc2c1 | 79% (active)
CCC[CH2][Sn]([N]=C=S)([N]=C=S)[N]=C=S.O=P(c1ccccc1)(c1ccccc1)c1ccccc1.O=P(c1ccccc1)(c1ccccc1)c1ccccc1 | -4%
CN(CCC(N)CC(=O)NC1C=CC(n2ccc(N)nc2=O)OC1C(=O)O)C(=N)N (stereo not drawn) | 42%
O=C1C=CC(=O)N1c1cccc2ccccc12 (tested in a mixture with another compound) | 0%
CN(C)c1ccc(N=Cc2c([O-])ccc3ccccc23)cc1.[C-]#[O+].[C-]#[O+].[Ir] | -17%

same assay, conditions: S. cerevisiae sgs1 mgt1 strain, at 50.0 µM (retest, dose inferred, filed as 5.0), hits give high values

Structure (SMILES) | growth inhibition
CC(C)(C)CC(C)(C)c1ccc(O)cc1 | 98% (active)
CC[n+]1c(/C=C/c2ccc(N(CCCl)CCCl)cc2)ccc2cc(I)ccc21 | 99% (active)
CCCCCCC1CCC2CCCC(C)N12 (stereo not drawn) | 68%
C[N+](C)(C)CC1CCC(C[N+](C)(C)C)C1=O (stereo not drawn) | -47%
CCC[CH2][Sn]1([CH2]CCC)[O]C(=O)c2cc(C)ccc2[O]1 | 98% (active)
COc1ccc(CC2C(=O)NC(C)C(=O)N(C)C3C(=O)N(C)C(Cc4ccc(O)c(c4)Oc4ccc(cc4)C3O)C(=O)NC(C)C(=O)NC(C)C(=O)N2C)cc1 (stereo not drawn) | 63%
CC(=O)Nc1cccc([As+](C)(c2cccc(NC(C)=O)c2)c2cccc(NC(C)=O)c2)c1 | 13%
COC1OC(COC(C)=O)C(OC(C)=O)C(OC(C)=O)[C]1(OC(C)=O)[Hg][O]C(C)=O (stereo not drawn) | 99% (active)
CCOC(=O)C(NC(=O)C(Cc1ccc(N(CCCl)CCCl)cc1)NC(C)=O)C(C)C (stereo not drawn) | 7%
CN1c2cccc[c]2[Sn]([CH3])([CH3])[c]2ccccc21 | 99% (active)
Cc1ccc(C(=O)OC(C(=O)O)C(OC(=O)c2ccc(C)cc2)C(=O)O)cc1 (stereo not drawn) (tested in a mixture with another compound) | 70% (active)
CC(C)(c1ccccc1)c1ccc(O)cc1 | 46%
CC1(C)N=C(N)N=C(N)N1CCCOc1ccc(NC(=O)c2ccc(S(=O)(=O)F)cc2)cc1 | 15%
CC1=CC2OC3CC4OC(=O)/C=C/C=C/C(=O)OCCC(C)C(O)C(=O)OCC2(CC1O)C4(C)C31CO1 (stereo not drawn) | 99% (active)
C=CCOc1cc2c(ccc1=O)-c1c(cc(OC)c(OC)c1OC)CCC2NC(C)=O (stereo not drawn) | 45%
c1ccc2c(c1)[As]=c1ccccc1=[As]2 (stereo not drawn) | 99% (active)
CCC(C)(c1ccc(O)cc1)c1ccc(O)cc1 | 98% (active)
COc1cc(C2c3cc4c(cc3[C@@H](Nc3ccc(F)cc3)C3COC(=O)[C@H]23)OCO4)cc(OC)c1O (stereo partly drawn) | 99% (active)
CC(C)(C)OC(=O)NC(CSC(c1ccccc1)(c1ccccc1)c1cccs1)C(=O)O (stereo not drawn) | 99% (active)
CCOP(=S)(OCC)OC(c1ccc(Cl)cc1)c1ccc(Cl)cc1 | -20%

Structure (SMILES) | growth inhibition
COc1ccc(OC)c(C=O)c1 | 12%
CC(=O)Oc1cccc2c1CC(C[Se]c1ccccc1)C(=O)O2 (stereo not drawn) | 57%
CCOC(=S)S | 99% (active)
CC(NCCN(C)C)C1CC2CCCCN2C1 (stereo not drawn) | -28%
Nc1ncc(CCCCc2ccc(NC(=O)Nc3ccc(S(=O)(=O)F)cc3)cc2)c(N)n1 | 75% (active)
CC#N.FC(F)(F)C#CC(F)(F)F.FC(F)(F)C#CC(F)(F)F.FC(F)(F)C#CC(F)(F)F.[W] | 99% (active)
[Cl][Hg][CH2]CC1CC=CCC1 (stereo not drawn) | 99% (active)
CC(=O)O[C@H]1CC[C@H]2[C@@H]3CCC4=CC(=O)CC[C@@H]4[C@H]3CC[C@]12C | 91% (active)
c1ccc(P(CCP(c2ccccc2)c2ccccc2)CCP(c2ccccc2)c2ccccc2)cc1 | 92% (active)
Cc1cc(NCc2ccccc2)c2ccccc2[n+]1CCCCCCCCCC[n+]1c(C)cc(NCc2ccccc2)c2ccccc21 | 99% (active)
CCCCC(CC)CNP(=S)(NCC(CC)CCCC)NCC(CC)CCCC (stereo not drawn) | 27%
Nc1c(Br)cc(Br)c2c1C(=O)c1ccccc1C2=O | 0%
O=[N+]([O-])/C=C/c1cc2c(cc1Br)OCO2 | 87% (active)
CC(Br)CN(CC(C)Br)c1ccc2c(c1)Cc1ccccc1-2 (stereo not drawn) | 87% (active)
c1ccc2c[n+](CCCCCCCCCC[n+]3ccc4ccccc4c3)ccc2c1 | 98% (active)
CCC[CH2][Sn]([N]=C=S)([N]=C=S)[N]=C=S.O=P(c1ccccc1)(c1ccccc1)c1ccccc1.O=P(c1ccccc1)(c1ccccc1)c1ccccc1 | 46%
CN(CCC(N)CC(=O)NC1C=CC(n2ccc(N)nc2=O)OC1C(=O)O)C(=N)N (stereo not drawn) | 90% (active)
O=C1C=CC(=O)N1c1cccc2ccccc12 (tested in a mixture with another compound) | 2%
CN(C)c1ccc(N=Cc2c([O-])ccc3ccccc23)cc1.[C-]#[O+].[C-]#[O+].[Ir] | -17%
